Molecules are shown by their SMILES. Inconclusive results are not listed. The source made the active and inactive calls. Calls come from the whole dose curve; as a rule, active = well fitted inhibition curve with a large enough effect; inconclusive = small, poorly fitted or top-dose-only effect; inactive = flat fitted curve, though single readings scatter. Peptide text beside a SMILES is read from it.

The test concerns Zika virus NS2B-NS3 protease. Put plainly: Primary screen GU AMC qHTS for Zika virus inhibitors (AID 1347154).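 Note: 0% = no-inhibitor control and -100% = no-enzyme control; nearly all actives have a fitted effect of over 70% in size.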 The following applies: Zika NS2B-NS3 unlinked protease, AMC fluorogenic substrate; series mostly up to 54.1 µM; activity change, negative = inhibition: at the top concentration. From the text:
Avindra Nath, Ph.D., National Institute of Neurological Disorders and Stroke (NINDS), Bethesda, MD
Radhakrishnan Padmanabhan, Ph.D., Georgetown University (GU), Washington D.C.
Zika Virus causes congenital defects, including microcephaly and is associated with Guillain-Barre syndrome, eningoencephalitis and myelitis in infected adult. […] Using a target-based approach, we hope to establish a screening paradigm to uncover novel, cell-active NS2B-NS3 protease (Zika Virus) specific inhibitors from NCATS' collection of small molecules using qHTS.
Early Translation Branch (ETB)
National Center for Advancing Translational Sciences (NCATS), Rockville, MD
National Institute of Health (NIH), Bethesda, Maryland
Padmanabhan lab provided the NS2B hydrophilic domain and NS3 protease domain in a noncovalent complex used for the unlinked assay. Control compound aprotinin is obtained from Thermo Scientific (#78432; Waltham, Massachusetts). NS2B-NS3 AMC substrate (Bz-Nle-Lys-Arg-Arg-AMC; Nle-KRR-AMC) purchased from Bachem (#I-1995; Torrance, CA). Ac-VKTGKR-AMC purchased from Genscript or Bachem, Ac-FAAGKR-AMC purchased from Genscript, Ac-GLVKRR-AMC purchased from Genscript, Ac-LKKR-AMC purchased from Genscript.
GU AMC unlinked NS2B-NS3 protease qHTS protocol
Briefly, 3 microL of Zika virus unlinked NS2B-NS3 protease (25 nM for linked final concentration), in assay buffer (10 mM Tris-HCl pH 8.0 with 0.01% Tween 20) was dispensed into a 1,536-well solid-bottom black plate (Greiner Bio One, Monroe, NC). […] Plates were then read immediately on a ViewLux High-throughput CCD imager (PerkinElmer, Waltham, MA) equipped with standard UV fluorescence optics (340(30) nm excitation, 450(20) nm emission) then incubated (room temperature, protected from light) for 15 minutes (~20% conversion). The change in fluorescence intensity over the 15-minute reaction period was normalized against no-inhibitor and no-enzyme controls and the resulting percent inhibition data were fitted to a 4-parameter Hill equation. Aprotinin was used as the intraplate control.
(In qHTS, concentration-response curves come from the screen itself.)
In the case of `CCCC(=O)Nc1ncnc2c1ncn2[C@@H]1O[C@@H]2COP(=O)(O)O[C@H]2[C@H]1OC(=O)CCC`, the “activity change, negative = inhibition” value was -5.92% (inactive). Regarding `CC(NC(=O)Cc1cc(F)cc(F)c1)C(=O)NC(C(=O)OC(C)(C)C)c1ccccc1` (stereo unspecified), the “activity change, negative = inhibition” value is -1.75% (inactive).

With `CC1=C(/C=C/C(C)=C/C=C/C(C)=C/CO)C(C)(C)CCC1`, the “activity change, negative = inhibition” value is 12.6% (inactive).

On to `CCOC(=O)C1=CC2(CC)CCCN3CCc4c(n1c1ccccc41)C32` (stereo unspecified), for which the “activity change, negative = inhibition” value was 6.18% [at 104 µM] (inactive). Still for that read-out and setting: as for `CC(=O)OC(C)OC(=O)C(C)c1ccc(-c2ccccc2)c(F)c1` (stereo unspecified), the figure is -8.69% (inactive). In the case of `CC(=O)N[C@@H](CC(=O)O)C(=O)N[C@@H](CCC(=O)O)C(=O)O` (Ac-Asp-Glu-OH), the “activity change, negative = inhibition” value was 2.49% (inactive). On to `COC(=O)C1=C(C)NC(C)=C(C(=O)OCCCN2CCC(c3ccccc3)(c3ccccc3)CC2)[C@H]1c1cccc([N+](=O)[O-])c1`, for which the molecule was called inactive.

With `O=C(O)CC/C=C\CC[C@H]1[C@@H](N2CCCCC2)[C@@H](O)C[C@@H]1OCc1ccc(-c2ccccc2)cc1`, the “activity change, negative = inhibition” value is -1.82% (inactive).

In the case of `CNc1cc(OC)c(C(=O)N[C@H]2CCN(Cc3ccccc3)[C@H]2C)cc1Cl`, the “activity change, negative = inhibition” value is 24.3% (inactive). Same read-out and setting: as for `CCCCC/C=C\C/C=C\CCCCCCCC(=O)O`, the figure is 4.61% [at 6.83 µM] (inactive); as for `CC(C)N=c1cc2n(-c3ccc(Cl)cc3)c3ccccc3nc-2cc1Nc1ccc(Cl)cc1`, -7.73% (inactive).

The values are drawn from PubChem BioAssay (NCATS).
